Bioassay records deposited in PubChem by National Center for Advancing Translational Sciences (NCATS).
The list is not random: actives were taken first. Their share in the collection is about 3.6%.
Epigenetic reg: epigenetic control regulation, reporter derepression. Potency, µM (doses to about 53.9 µM), hits mostly activators. murine LDR cells, GFP reporter derepression, 30 h. hit rate 0.2% among 280,000; note: nearly all actives have a fitted effect of over 60% in size
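Derepression of a silenced CMV-GFP reporter in murine LDR cells is scored by enumerating GFP-positive cells with a laser-scanning microplate cytometer after 30 hours of treatment at 37 C.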
IMPase Li inh: membrane-permeable IMPase blocker, potentiated with lithium; CHO-M1 cells, IP1 TR-FRET (IP-One), carbachol + lithium; Potency, µM (doses to about 59.4 µM), most hits filed as inhibitors; hit rate 0.35% among 210,000;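 note: IP1 builds up when IMPase is blocked and the TR-FRET signal falls; nearly all actives have a fitted effect of over 50% in size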
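Concentration–response in CHO-M1 cells, lithium-potentiated; 30 min at 37C. IP1 detected by competitive TR-FRET after 10 min lysis at RT. Hill-fitted AC50.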
GCN5L2 inh: GCN5L2 (KAT2A) acetyltransferase inhibition. Q92830. GCN5L2 HAT assay, ThioGlo1 CoA-SH fluorescence. Potency, µM (top dose mostly 58.9 µM), most hits filed as inhibitors. hit rate 0.21% among 390,000. AID 504327
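qHTS, 1536-well. 20nM enzyme, pH 7.5 HEPES/EDTA/Tween-20 buffer; 15 min compound preinc., RT. Start: 75uM H3(1-25), 70uM AcCoA, 50uM ThioGlo1. Read Ex340/Em540 at t=0 (autofluorescence flag) and t=20 min.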
JMJD2E inh: JMJD2E (human) inhibition | JMJD2E catalytic domain, FDH-coupled NADH fluorescence (FDH is formaldehyde dehydrogenase) | Potency, µM (top dose mostly 57.1 µM), actives largely listed as inhibitors | hit rate 1.6% among 230,000; active = well fitted inhibition curve with a large enough effect, not every such curve was filed as active; inconclusive = small, poorly fitted or top-dose-only effect, or another doubt; inactive = no such curve, though single readings can be large or run the other way; note: nearly all actives have a fitted effect of over 50% in size
Target sequence (B2RXH2 1-337 limits assumed): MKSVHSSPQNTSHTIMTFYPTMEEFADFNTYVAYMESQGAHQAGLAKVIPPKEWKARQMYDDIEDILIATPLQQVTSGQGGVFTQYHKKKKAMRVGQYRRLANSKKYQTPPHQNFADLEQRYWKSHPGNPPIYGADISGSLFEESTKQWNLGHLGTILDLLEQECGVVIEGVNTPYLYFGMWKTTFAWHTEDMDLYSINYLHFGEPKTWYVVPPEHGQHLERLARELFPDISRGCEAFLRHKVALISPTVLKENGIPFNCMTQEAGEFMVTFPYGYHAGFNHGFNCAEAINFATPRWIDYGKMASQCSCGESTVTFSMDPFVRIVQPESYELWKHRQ
Sfp inh: Sfp phosphopantetheinyl transferase inhibition. Potency, µM, usual class: inhibitors. Biochemical Sfp PPTase activity, qHTS. hit rate 3.5% among 310,000. Q9F4F7;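 note: the enzyme is Sfp with the accession as filed and its product quenches rhodamine fluorescence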
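With Hepes-Na pH 7.6 buffer containing 10 mM MgCl2, Sfp (15 nM) modified BHQ-2-YbbR (12.5 uM) using rhodamine-CoA (5 uM). Two reads 30 minutes apart at 525/598 nm yielded each well's rate.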
NPSR antagonist: neuropeptide S receptor (human) antagonism, cAMP. Q6W5P4. AID 1461. CHO-NPSR cells, cAMP TR-FRET, antagonist mode. hit rate 1% among 220,000. Potency, µM (highest dose often 38.3 µM), hits mostly inhibitors; note: nearly all actives have a fitted effect of over 50% in size
Target sequence (Q6W5P4 whole entry, looked up): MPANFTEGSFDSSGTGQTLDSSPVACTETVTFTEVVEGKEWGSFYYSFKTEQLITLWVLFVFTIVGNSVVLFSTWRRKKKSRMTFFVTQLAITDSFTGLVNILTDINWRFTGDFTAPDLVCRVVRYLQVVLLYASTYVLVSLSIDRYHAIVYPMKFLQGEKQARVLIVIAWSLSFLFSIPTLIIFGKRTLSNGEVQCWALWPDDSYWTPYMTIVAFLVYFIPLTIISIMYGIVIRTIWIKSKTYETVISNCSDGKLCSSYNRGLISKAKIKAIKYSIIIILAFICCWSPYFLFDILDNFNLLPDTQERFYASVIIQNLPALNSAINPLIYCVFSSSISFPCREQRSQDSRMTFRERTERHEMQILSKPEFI
Hits are given with their value; i = inactive; ? = inconclusive; nt = no result given; [ ] = another dose, or the depositor's remark. Unless noted, calls come from the whole dose curve; as a rule, active = well fitted curve in the direction sought with a large enough effect; inconclusive = small, poorly fitted or top-dose-only effect, or another doubt; inactive = no such curve, though single readings can be large; an effect the other way counts as inactive or inconclusive.

SMILES	Epigenetic reg	IMPase Li inh	GCN5L2 inh	JMJD2E inh	Sfp inh	NPSR antagonist
COCCn1c(=O)c(C)nc2cnc(N3CCN(C)CC3)nc21	nt	i	i	nt	i	nt
COc1ccc(NC(=S)NCCN2CCC(C)CC2)cc1Cl	i	i	i	i	2.5µM	i
CC(OC(=O)c1cccs1)C(=O)NCc1ccco1 (stereo unspecified)	i	i	i	i	i	i
CSc1nc2cc(Oc3cccc(Cl)c3Cl)c(Cl)cc2[nH]1	i	nt	i	i	?	12.6µM
C[N+]1=C(/C=C/Nc2ccccc2Cl)C(C)(C)c2ccccc21	i	i	i	i	i	i
O=c1c(-c2cc(F)cc(F)c2)nc2cncnc2n1-c1ccccc1	nt	i	i	nt	i	nt
Cc1cc(C)c2c(=O)n(CC(=O)Nc3cccc(F)c3)sc2n1	i	nt	?	?	3.2µM	i
CCOc1ccc(-n2nc3ccc(NC(=O)c4ccc5c(c4)OCCO5)cc3n2)cc1	i	i	i	?	i	10µM
O=C(COc1ccccc1C(=O)N/N=C\c1ccc(O)c(O)c1)N/N=C/c1ccc(O)c(O)c1	i	i	i	12.6µM	?	i
CN1CCc2cc(O)c(O)cc2C(c2ccccc2)C1 (stereo unspecified)	i	i	i	20µM	nt	i
CCOc1cccc(/C=N/NS(=O)(=O)c2ccc(C)c([N+](=O)[O-])c2)c1O	i	i	i	i	56.2µM	i
CCn1nc(-c2ccccc2)c(-c2ccccc2)c(C(=O)Nc2ccc(NC(C)=O)cc2)c1=O	?	nt	i	nt	nt	nt
COc1ccccc1/C=C\C(=O)NCC(=O)N/N=C/c1cccc(OC)c1O	nt	nt	i	nt	?	nt
O=c1[nH]ncc2c3ccccc3n(Cc3ccccc3F)c12	i	10µM	i	?	i	i
CCN1C(=O)C2(C(C(=O)c3ccc(C)o3)=C(O)C(=O)N2CCCN2CCOCC2)c2ccccc21 (stereo unspecified)	i	?	i	i	2.5µM	i
CC(C(=O)O)N1C(=O)C2C3CC(C2C1=O)C1C(c2ccccc2)c2sc(=O)[nH]c2SC31 (stereo unspecified)	i	i	i	i	i	i
CCOC(=O)C1CCCN(c2ccc(NC(=O)c3snc4c(=O)[nH]c(C)nc34)cc2)C1 (stereo unspecified)	i	i	2.5µM	i	i	i
CCn1c(SCC(=O)NCCOC)nc2sc(C)c(C)c2c1=O	i	i	i	i	44.7µM	i
Cc1ccccc1NC(=O)Nc1ccccc1C(N)=O	i	i	i	i	i	i
C=CCc1cccc(CNc2nc3ccccc3n2CCC)c1O	i	i	i	i	i	10µM
C/C=C\C=C/C(=O)Nc1cccc(C2=NOC3(C2)C[C@H](C(N)=O)N(C(=O)Cc2ccc([N+](=O)[O-])cc2)C3)c1 (stereo partly specified)	i	nt	i	i	13µM	i
Cc1cc(C(=O)NCCN2C(=O)S/C(=C\c3cccs3)C2=O)ccc1[N+](=O)[O-]	i	i	i	i	35.5µM	i
CCCn1c2ccccc2c2cnn(CC(=O)N3CCC(C(=O)OCC)CC3)c(=O)c21	i	nt	i	nt	nt	nt
COc1ccc(/C=C/C(=O)N2CCCc3ccccc32)cc1	i	i	i	i	79µM	i
O=C(CN1CCN(S(=O)(=O)c2ccc(Cl)cc2)CC1)c1ccc(O)c(O)c1	nt	nt	?	nt	56µM	nt
SMILES	Epigenetic reg	IMPase Li inh	GCN5L2 inh	JMJD2E inh	Sfp inh	NPSR antagonist
O=C1NC(=Nc2ccc(F)cc2)CS1	i	i	i	i	56µM	i
C[N+]1(C)C2CCC1CC(OC(=O)C(O)c1ccccc1)C2 (stereo unspecified)	i	i	i	i	i	nt
COCCn1nnnc1C(c1cc2cc(C)ccc2[nH]c1=O)N1CCCCCC1 (stereo unspecified)	i	i	i	?	50.1µM	i
CCC[n+]1c(C)sc2c(OC)ccc(OC)c21	i	i	i	?	4µM	i
O=C(Cn1cc(S(=O)(=O)c2ccccc2)c(=O)c2cc3c(cc21)OCO3)Nc1ccc(Cl)cc1	i	nt	i	nt	nt	nt
CCC(C)(C)n1nnnc1C(c1cc2cc3c(cc2[nH]c1=O)OCO3)N1CCCCC1 (stereo unspecified)	i	i	i	?	i	i
CCn1c(N)c(C(=O)NCc2cccnc2)sc1=S	i	i	i	i	i	i
CCCCNc1nc(C)nc2c1nc(-c1ccccc1)n2CCN1CCCCC1	i	i	nt	?	i	nt
CCc1ccc2c(c1)c(=O)c(C(=O)c1ccccc1)cn2CC(=O)Nc1ccc(C)c(Cl)c1	i	nt	i	nt	nt	nt
CC(=O)NC(c1ccco1)c1cc(Br)c2cccnc2c1O (stereo unspecified)	nt	nt	i	nt	nt	nt
COc1ccc(-n2c(=S)[nH]c3cc(C(=O)NCc4ccco4)ccc3c2=O)cc1OC	i	i	i	i	i	i
CCn1c(=O)cc(SCC(=O)NCc2cccnc2)c2ccccc21	i	10µM	i	?	i	?
Fc1ccc(Br)cc1C1C=C(c2ccc(Br)s2)Nc2ncnn21 (stereo unspecified)	i	?	?	28.2µM	56.2µM	i
O=C(O)CCC(=O)NNc1nc(-c2ccccc2)c2cc(Cl)ccc2n1	nt	nt	i	nt	i	nt
CC(C)(C)OC(=O)N1CCCC1C(=O)NC1COC2CC(n3cc(F)c(=O)[nH]c3=O)OC12 (stereo unspecified)	nt	nt	nt	nt	i	nt
O=C(c1ccccc1)N(Cc1ccco1)Cc1cccs1	i	nt	i	nt	nt	nt
COc1ccccc1CNC(=O)/C=C/c1ccc(Br)o1	i	i	?	i	10µM	i
COC(=O)c1cn[nH]c1NC(=S)Nc1ccc(C)cc1Cl	i	i	i	i	i	i
COc1cccc(NC(=O)CSc2cc(C)c3ccccc3n2)c1	i	nt	i	nt	nt	nt
Cc1ccc2nc(N3C(=O)C(O)=C(C(=O)c4ccco4)C3c3cccs3)sc2c1 (stereo unspecified)	i	?	?	?	?	7.94µM
c1ccc(Cn2nnc3c(Nc4ccc5c(c4)OCO5)nc(C4CC4)nc32)cc1	i	i	i	?	89µM	i
CC(C)Cc1cc(C(=O)Nc2sc3c(c2C#N)CCC3)no1	i	i	i	i	56µM	i
CCCOc1ccc(CNC(=O)c2ccc(C)c(-n3c(C)nc4cccnc43)c2)cc1	i	nt	i	nt	nt	nt
CC(C)c1ncc([N+](=O)[O-])n1C	nt	nt	i	nt	i	nt
NCC(=O)N[C@@H](CCCN=C(N)N)C(=O)NCC(=O)N[C@@H](CC(=O)O)C(=O)N[C@@H](CO)C(=O)N1CCC[C@H]1C(=O)O	nt	nt	i	nt	i	nt
SMILES	Epigenetic reg	IMPase Li inh	GCN5L2 inh	JMJD2E inh	Sfp inh	NPSR antagonist
O=C(C1=C(O)C(=O)N(CCOCCO)C1c1cccs1)c1cccs1 (stereo unspecified)	i	7.9µM	i	?	i	i
CN(CCO)c1cc(Sc2nc3ccccc3s2)c2nonc2c1[N+](=O)[O-]	i	i	i	i	25µM	i
CCOC(=O)c1c(NC(=O)C2C3C=CC(C3)C2C(=O)O)sc2c1CC(C)CC2 (stereo unspecified)	i	i	i	?	i	i
Cc1ccc(C#N)c(SCC(=O)Nc2nccs2)n1	i	13µM	i	i	i	?
COc1cc(/C=N/Nc2ccc3ccccc3c2)ccc1OC(=O)c1ccco1	i	i	i	20µM	i	i
O=C1[C@@H]2[C@@H](C(=O)N1c1ccc(OCc3ccccc3)cc1)[C@@H]1c3ccccc3[C@@H]2[n+]2ccccc21	nt	i	nt	nt	nt	nt
O=C(Cn1c(=O)n(Cc2ccccc2)c(=O)c2sc3ccccc3c21)Nc1ccc(F)cc1	i	nt	i	nt	nt	nt
CC(=O)c1cc(-c2ccccc2)n(CC(=O)Nc2ccc(C)cc2C)c1C	i	nt	i	nt	nt	nt
O=C(COC(=O)c1cc(-c2ccco2)nc2ccccc12)NCc1ccccc1	i	i	i	?	40µM	i
